High-throughput results: PubChem, Broad Institute
Rows were chosen to be rich in hits. Some 1.7% of all compounds tested hit in one or more screens of this group.
Vif inh: HIV Vif inhibition | AID 602346 | inhibition, % at 7.49 µM | HEK293T cells, Vif self-association by quenched fluorescence, imaging, 24 h | actives 0.35% (n = 340,000); in the data active = inhibition above about 50%, passing the limit was not always enough
FGF22 binding: FGF22 (human) thermal shift binding; actives 1.5% (n = 340,000); recombinant FGF22 thermal shift, SYPRO orange fluorescence; percent of sucrose octasulfate shift, DMSO zero; Q9HCT0; activity (Tm shift, normalised), % at 9.99 µM;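 active = mean Tm shift, scaled 0 neutral to 100 positive control, at about 1.3% or above, every replicate too, limit read from the data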
Target sequence (Q9HCT0 whole entry, looked up): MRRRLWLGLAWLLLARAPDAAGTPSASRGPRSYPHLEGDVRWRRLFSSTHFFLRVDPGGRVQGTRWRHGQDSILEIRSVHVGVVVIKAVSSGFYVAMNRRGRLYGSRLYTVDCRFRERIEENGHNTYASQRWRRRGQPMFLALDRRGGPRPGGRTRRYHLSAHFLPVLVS
CFTR F508del cor: CFTR F508del correction in bronchial cells; CFBE cells, YFP halide quenching; stimulated with forskolin plus potentiator P3; % fluorescence drop versus neutral controls; activity (quench increase), % at 7.58 µM; actives 0.36% (n = 350,000);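 active = mean added fluorescence quench of at least 8% versus neutral control, with both replicates also reaching 8%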;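 also: cells transiently co-express mutant CFTR-F508del with the halide-sensitive YFP; corrector assay measuring rescue of mutant channel to the surface after 24 h compound exposure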
A number is an active result; i = inactive; nt = no result given; + = active, no number.

SMILES	Vif inh	FGF22 binding	CFTR F508del cor
O=C(O)c1cccc(NS(=O)(=O)c2ccc(Oc3ccc(S(=O)(=O)Nc4cccc(C(=O)O)c4)cc3)cc2)c1	i	nt	i
CCOc1ccc(NC(=O)CN(c2ccc([N+](=O)[O-])cc2)S(=O)(=O)c2ccccc2)cc1	i	i	15
CC(C)OC(=O)N(C)C[C@@H]1OCc2ccccc2-c2ccccc2C(=O)N([C@H](C)CO)C[C@H]1C	nt	i	i
CC(C)[C@H](NC(N)=O)C(=O)Nc1ccc(Oc2ccccc2)cc1	i	43	i
O=C(COc1ccc(S(=O)(=O)NC2CCCC2)cc1)NCC1CCCO1 (stereo not drawn)	i	43	i
Cc1noc(C)c1NC(=O)N(C)C[C@H]1Oc2c(NS(=O)(=O)c3c(C)noc3C)cccc2C(=O)N([C@H](C)CO)C[C@H]1C	nt	i	i
COc1ccc(N(C)S(=O)(=O)c2cccc(C(=O)Nc3ccc4c(c3)OCCO4)c2)cc1	i	43	i
C[C@@H]1CN([C@H](C)CO)C(=O)c2cccc(NC(=O)Nc3ccc4c(c3)OCO4)c2O[C@@H]1CN(C)C(=O)Nc1ccc(F)cc1	nt	i	i
COc1ccc(NC(=O)Nc2ccc3c(c2)CC(=O)N([C@H](C)CO)C[C@@H](C)[C@@H](CN(C)Cc2ccc(-c4ccccc4)cc2)O3)cc1	nt	i	i
COc1cc(C(=O)NCCc2cc3c(OC)ccc(OC)c3[nH]c2=O)cc(OC)c1OC	i	i	nt
CO[C@@H](CN(C)S(=O)(=O)c1ccc(C)cc1)[C@H](C)CN(Cc1ccccc1Cl)[C@H](C)CO	nt	i	i
CO[C@H](CN(C)CC1CCOCC1)[C@H](C)CN(C(=O)Nc1ccc(F)cc1)[C@H](C)CO	nt	i	i
CCOC(=O)/C(C)=N/NC(=O)c1ccc([N+](=O)[O-])cc1	i	44.0	i
C[C@H]1CN([C@@H](C)CO)C(=O)c2cccc(NS(=O)(=O)c3cccs3)c2O[C@@H]1CN(C)Cc1ccc(C(=O)Nc2ccccc2N)cc1	nt	i	i
COC(=O)[C@@H]1CCCN1C(=O)CCc1nnc(C2CCCCC2)o1	i	i	i
C[C@H](CO)N1C[C@H](C)[C@H](CN(C)C(=O)c2ccccc2)Oc2cc(C3=CCCCC3)ccc2S1(=O)=O	nt	i	i
CCOC(=O)Nc1ccc(NCc2ccc(F)cc2)nc1N	+	i	i
O=C(Nc1ccc2sccc2c1)c1cccc(N2C(=O)CCC2=O)c1	i	43	i
CCOC(=O)CC(=O)CSc1nc2ccc(C)cc2cc1C#N	82.5	i	i
Cc1ccccc1-c1nn(-c2ccccc2)cc1C(=O)NCC(c1ccco1)N1CCCC1 (stereo not drawn)	i	i	i
COc1ccc(S(=O)(=O)N(C)C[C@H]2OCCCC[C@@H](C)Oc3ccc(NS(=O)(=O)c4ccccc4)cc3C(=O)N([C@@H](C)CO)C[C@@H]2C)cc1	nt	i	i
COc1ccc(-c2c[n+]3c(n2-c2c(C)n(C)n(-c4ccccc4)c2=O)CCCCC3)cc1	i	43	i
CO[C@@H]1CN(C)C(=O)c2cc(NC(=O)CC(F)(F)F)ccc2OC[C@H](C)N(C(=O)c2ccccc2F)C[C@@H]1C	nt	i	i
C[C@@H]1CN([C@H](C)CO)C(=O)c2cccc(NS(=O)(=O)c3ccccc3)c2O[C@H]1CN(C)C(=O)Nc1ccccc1	nt	i	i
Cc1nnc(SCC(=O)N(C2CCCCC2)C2CCS(=O)(=O)C2)n1C (stereo not drawn)	i	i	i
SMILES	Vif inh	FGF22 binding	CFTR F508del cor
C[C@@H]1CN([C@H](C)CO)C(=O)Cc2cc(NC(=O)CCN3CCOCC3)ccc2O[C@H]1CN(C)S(=O)(=O)c1cccs1	nt	i	i
O=C(Nc1nc2ccccc2s1)c1cccc(N2C(=O)CCC2=O)c1	i	i	i
Cc1nc(Sc2nnnn2C)c2c3c(sc2n1)CCC3	97	nt	nt
COc1ccc(S(=O)(=O)Nc2ccc3c(c2)C(=O)N([C@H](C)CO)C[C@H](C)[C@@H](CN(C)C(=O)CCCN(C)C)OCCCC[C@H](C)O3)cc1	nt	i	i
CO[C@H]1CN(C)C(=O)c2cc(NC(=O)C3CC3)ccc2OC[C@@H](C)N(C(=O)CN(C)C)C[C@@H]1C	nt	i	i
O=C(N/N=C\c1ccccc1OCc1ccccc1)c1ccco1	i	43	i
CO[C@H]1CN(C)C(=O)c2cc(NS(C)(=O)=O)ccc2OC[C@H](C)N(Cc2nccs2)C[C@@H]1C	nt	i	i
O=C(CSC1=Nc2ccccc2C2CC=NN12)Nc1ccc2c(c1)OCO2 (stereo not drawn)	i	i	i
O=C(Nc1cccnc1)c1cccc(S(=O)(=O)Nc2cccc(Cl)c2)c1	i	i	i
COc1ccc(NC(=O)Nc2ccc3c(c2)C(=O)N([C@H](C)CO)C[C@H](C)[C@@H](CN(C)Cc2ccc(C(F)(F)F)cc2)OCCCC[C@H](C)O3)cc1	nt	i	i
c1ccc2c(c1)CCN(C1=Nc3cccc4cccc1c34)C2	i	43.0	i
O=C(c1ccccn1)N1CC(=O)N2[C@H](CO)[C@H](c3ccc(C4=CCCC4)cc3)[C@@H]2C1	nt	nt	i
O=C(CN(c1ccc(F)cc1)S(=O)(=O)c1ccccc1)Nc1ccccc1C(=O)O	i	43.1	i
COc1cccc(-c2cc(-c3cccnc3)nc(N)c2C#N)c1	i	i	i
Cc1ccccc1OCC(=O)OCC(=O)NCCc1ccccc1	i	i	15
Cc1cc(OCC(=O)Nc2cnn(CCCC(=O)O)c2)ccc1[N+](=O)[O-]	i	i	i
CCC(=O)N1[C@@H]2c3ccc(-c4ccccc4F)c(=O)n3C[C@H]1[C@H](CO)[C@H]2C(=O)NC1CCC1	nt	i	i
CN(Cc1cc(=O)n2ccsc2n1)c1ccccc1	i	44	i
O=C(O)/C=C/c1ccc(S(=O)(=O)Nc2ccc(OCc3ccccc3)cc2)cc1	i	i	i
Cc1noc(C)c1NC(=O)N(C)C[C@H]1Oc2c(NS(C)(=O)=O)cccc2C(=O)N([C@@H](C)CO)C[C@H]1C	nt	i	i
COC(=O)c1ccc(OCC(O)CN2C(=O)c3ccccc3S2(=O)=O)cc1 (stereo not drawn)	i	43	i
CCOc1ccccc1Nc1nnc(C)c(=O)[nH]1	i	nt	nt
CN(CC(=O)NCc1ccc(F)cc1)S(=O)(=O)c1ccc(Br)s1	i	i	i
Nc1nc2ccccc2n1C(=O)c1ccccc1	i	43	i
COc1ccc(NC(=O)N(C)C[C@H]2Oc3ccc(NC(=O)NC(C)C)cc3CC(=O)N([C@@H](C)CO)C[C@H]2C)cc1	nt	i	i
CO[C@H](CN(C)S(=O)(=O)c1ccc(C)cc1)[C@H](C)CN(Cc1ccccc1Cl)[C@H](C)CO	nt	i	i
COCCSc1nc(N)c(NC(=O)c2ccc(OC)cc2)c(=O)[nH]1	i	43	i
Cc1cccc(NC(=O)CSc2n[nH]c(-c3ccncc3)n2)c1	i	nt	nt
CC(=O)Nc1ccc2c(c1)C(=O)N(C)[C@H]1CC[C@H](CC(=O)NCC3CCCCC3)O[C@H]1CO2	nt	i	i
COc1ccc(-c2nc(C(N)=O)c3[nH]c(=O)n(-c4cccc(Cl)c4)c3n2)cc1OC	i	nt	nt
